Our source for the Potency and max activation values is PubChem BioAssay (Tox21).

Assay [1] in a line: Human pregnane X receptor (PXR) small molecule agonists, qHTS cell viability counter screen (AID 1346977). Also: nearly all actives have a fitted effect of over 50% in size. Also: potency is read from the fitted curve at half-maximal effect. The method, boiled down:
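Cytotoxicity counter screen run in the same wells as the PXR luciferase assay, using PXR-Luc HepG2 cells in charcoal-stripped serum medium. Viability: CellTiter-Fluor fluorescence after 24hr compound treatment.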
Background: In qHTS, concentration-response curves come from the screen itself.

The nature of assay [2]: Caspase-3/7 induction in HepG2 cells by small molecules, qHTS assay (AID 1346978). Also: nearly all actives have a fitted effect of over 15% in size. The method, boiled down:
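Wild-type HepG2 cells (2,000/well) were settled 5 h at 37 C, 5% CO2, then exposed to compounds in DMSO for 17 h. Caspase-3/7 activity was read by luminescence 30 min after adding Caspase-Glo 3/7 reagent at room temperature.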

Assay [3] is described as follows: Caspase-3/7 induction in CHO-K1 cells by small molecules, qHTS cell viability counter screen (AID 1346979). Also: nearly all actives have a fitted effect of over 35% in size. Also: potency is read from the fitted curve at half-maximal effect. An outline of the steps:
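Cytotoxicity counter screen run in parallel with the caspase-3/7 assay: CHO-K1 cells, 16hr compound treatment at 37C, then CellTiter-Fluor for 1hr before fluorescence reading.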

Assay [4] can be described thus: Caspase-3/7 induction in CHO-K1 cells by small molecules, qHTS assay (AID 1346980). Also: nearly all actives have a fitted effect of over 15% in size. The method, boiled down: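 Wild-type cells were seeded at 1,500 per well and settled 5 hr at 37 C, 5% CO2, then exposed to DMSO-dissolved compounds for 17 hr. Caspase-Glo 3/7 reagent was added, and luminescence was read after 30min at room temperature.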
Assay [5] can be described thus: Caspase-3/7 induction in HepG2 cells by small molecules, qHTS cell viability counter screen (AID 1346981). Also: nearly all actives have a fitted effect of over 30% in size. Also: potency is read from the fitted curve at half-maximal effect. The method, boiled down:
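Fluorescence read-out of live-cell protease activity (CellTiter-Fluor) after 1 hr with reagent. This was measured in the same wells as the caspase-3/7 luminescence, on HepG2 cells exposed to DMSO-dissolved compounds for 16 hr at 37 C.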

The target in assay [6] is Nuclear receptor subfamily 1 group I member 2 (Rattus norvegicus) (UniProt Q9R1A7). Briefly: Rat pregnane X receptor (rPXR) activation by small molecules, qHTS assay (AID 1346983). Also: nearly all actives have a fitted effect of over 20% in size. To be noted: rPXR luciferase reporter cells, One-Glo luminescence, 24 h; stronger effect = higher value. The method, boiled down: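 Cell-based rPXR luciferase reporter assay, 2,000 cells per well, rested 5hr at 37 C before compound addition in DMSO, then 24 hr at 37 C. One-Glo reagent was added and luminescence read after 30 min at room temperature.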

Assay [7] has as its target Voltage-gated inwardly rectifying potassium channel KCNH2 (Homo sapiens) (UniProt Q12809). As to the kind of experiment: Human Ether-a-go-go-Related Gene (hERG) channel small molecule antagonists: fluorescence cell-based qHTS assay (AID 1671200). Also: nearly all actives have a fitted effect of over 50% in size. Also: potency is read from the fitted curve at half-maximal effect. The method, boiled down: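 Fluorescence at 540 nm emission (480 nm excitation) was recorded kinetically for 2 min at 1-second intervals once the thallium-containing stimulus reached cells previously loaded with FluxOR II dye.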
(hERG is a cardiac potassium channel; its block is linked to QT prolongation.)

Assay [8] deals with Nuclear receptor subfamily 1 group I member 2 (Homo sapiens) (UniProt O75469). Briefly: Human pregnane X receptor (PXR) small molecule agonists, qHTS assay (AID 1346982). Also: nearly all actives have a fitted effect of over 35% in size. Also: potency is read from the fitted curve at half-maximal effect. The method, boiled down:
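HepG2 PXR-Luc reporter line, 5% charcoal-stripped FBS; 5 hr pre-incubation, compound (DMSO) 24 hr at 37 C/5% CO2; ONE-Glo 30 min RT; luminescence read-out.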

Assay [9] concerns the target Acetylcholinesterase (Homo sapiens) (UniProt P22303). As to the kind of experiment: Acetylcholinesterase (AChE) small molecule antagonists: enzyme-based qHTS assay (AID 1347397; calls by dose curve; also: nearly all actives have a fitted effect of over 55% in size). Particulars: Potency: AChE enzyme activity inhibition; outcome: AChE enzyme activity inhibition. An outline of the steps: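 Tox21 library chemicals are tested in qHTS format against recombinant human AChE. The enzyme, dispensed at 50 mU/mL, sits with compound for 30 min at room temperature. A DTNB–acetylthiocholine cocktail follows, and colour is read after 10 min.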

Assay [10] shares this target. Briefly: Acetylcholinesterase (AChE) small molecule antagonists: fluorescence cell-based qHTS assay (AID 1347398; calls by dose curve; also: nearly all actives have a fitted effect of over 50% in size). Particulars: Potency: AChE activity; outcome: AChE activity. An outline of the steps:
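Cellular AChE inhibition: SH-SY5Y cells treated with test chemical for 30 min at 37 C, then acetylthiocholine hydrolysis followed over 40 min at room temperature via thiocholine-reactive Thiolite Green fluorescence (490/520 nm).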

Assay [11] shares this target. Briefly: Acetylcholinesterase (AChE) small molecule antagonists: enzyme-based qHTS assay with human liver microsomes (AID 1347399; calls by dose curve; also: nearly all actives have a fitted effect of over 60% in size). Particulars: Potency: qHTS inhibition; outcome: qHTS inhibition. The method, boiled down: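 Recombinant human AChE (50 mU/mL in the enzyme mix) and human liver microsomes (0.25 mg/mL final) were preincubated with compound and NADPH (0.25 mg/mL final) for 30 min at 37 C. Acetylthiocholine/DTNB was then added; thiocholine was read colorimetrically after 10 min at room temperature.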

Assay [12] addresses Cytochrome P450 2D6 (Homo sapiens) (UniProt P10635). Briefly: Cytochrome P450 Family 2 Subfamily D Member 6 (CYP2D6) small molecule antagonists: luciferase reporter qHTS assay (AID 1671196). Also: nearly all actives have a fitted effect of over 50% in size. Also: potency is read from the fitted curve at half-maximal effect. The method, boiled down:
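Luminogenic proluciferin substrate, CYP2D6 enzyme; 10 min RT preincubation with compound, NADPH regeneration system added, 1 h RT. Stop/detection reagent, 20 min RT, luminescence read (RLU). Signal proportional to CYP activity.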
(In a reporter assay the amount or activity of a reporter protein is the signal.)

Assay [13] addresses Cytochrome P450 2C19 (Homo sapiens) (UniProt P33261). As to the kind of experiment: Cytochrome P450 Family 2 Subfamily C Member 19 (CYP2C19) small molecule antagonists: luciferase reporter qHTS assay (AID 1671197). Also: nearly all actives have a fitted effect of over 65% in size. Also: potency is read from the fitted curve at half-maximal effect. The method, boiled down: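 First, compounds are pinned into enzyme-substrate mix and held 10 min at room temperature. Second, NADPH regeneration solution is added and plates incubate 1 h at 37C. Third, detection reagent is added and luminescence read after 20 min.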

For assay [14], the target named is Cytochrome P450 2C9 (Homo sapiens) (UniProt P11712). Briefly: Cytochrome P450 Family 2 Subfamily C Member 9 (CYP2C9) small molecule antagonists: luciferase reporter qHTS assay (AID 1671198). Also: nearly all actives have a fitted effect of over 50% in size. Also: potency is read from the fitted curve at half-maximal effect. An outline of the steps: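 CYP2C9 activity was measured with a P450-Glo proluciferin substrate. Enzyme–substrate mix was held with compound for 10 min at room temperature, then NADPH regeneration solution was added for 1 h at 37C. Luciferin product was read as luminescence.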
Cytochrome P450 2C9 (Homo sapiens), sequence (P11712 whole entry, looked up): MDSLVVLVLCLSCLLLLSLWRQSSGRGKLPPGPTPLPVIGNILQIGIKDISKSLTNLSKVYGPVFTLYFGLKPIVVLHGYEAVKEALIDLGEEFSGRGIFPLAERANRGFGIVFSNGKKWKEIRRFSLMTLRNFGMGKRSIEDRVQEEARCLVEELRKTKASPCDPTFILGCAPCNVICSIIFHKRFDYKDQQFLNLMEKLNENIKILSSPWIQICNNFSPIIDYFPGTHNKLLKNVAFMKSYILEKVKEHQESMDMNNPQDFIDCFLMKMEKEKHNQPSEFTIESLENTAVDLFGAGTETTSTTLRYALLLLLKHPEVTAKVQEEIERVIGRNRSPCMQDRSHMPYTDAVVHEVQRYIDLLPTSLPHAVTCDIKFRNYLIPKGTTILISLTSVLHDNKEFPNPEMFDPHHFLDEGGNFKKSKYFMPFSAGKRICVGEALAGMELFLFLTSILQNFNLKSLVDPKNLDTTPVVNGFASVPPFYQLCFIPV

Assay [15] has as its target Cytochrome P450 1A2 (Homo sapiens) (UniProt P05177). Briefly: Cytochrome P450 Family 1 Subfamily A Member 2 (CYP1A2) small molecule antagonists: luciferase reporter qHTS assay (AID 1671199). Also: nearly all actives have a fitted effect of over 50% in size. Also: potency is read from the fitted curve at half-maximal effect. An outline of the steps: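 Luminescence readout (relative luminescence units) after luciferin detection reagent, 20 min RT. Preceded by 1 h room-temperature CYP1A2 reaction with NADPH regeneration solution following 10 min compound preincubation with enzyme and proluciferin substrate. Furafylline positive control.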

The target of assay [16] is Cytochrome P450 3A4 (Homo sapiens) (UniProt P08684). Briefly: Cytochrome P450 Family 3 Subfamily A Member 4 (CYP3A4) small molecule antagonists: luciferase reporter qHTS assay (AID 1671201). Also: nearly all actives have a fitted effect of over 50% in size. Also: potency is read from the fitted curve at half-maximal effect. The method, boiled down: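 qHTS, 1536-well. CYP3A4 + proluciferin substrate, cpd 10 min RT → NADPH regen 1 h RT → detection reagent 20 min → luminescence (RLU). Ketoconazole positive control.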
Cytochrome P450 3A4 (Homo sapiens), sequence (P08684 whole entry, looked up): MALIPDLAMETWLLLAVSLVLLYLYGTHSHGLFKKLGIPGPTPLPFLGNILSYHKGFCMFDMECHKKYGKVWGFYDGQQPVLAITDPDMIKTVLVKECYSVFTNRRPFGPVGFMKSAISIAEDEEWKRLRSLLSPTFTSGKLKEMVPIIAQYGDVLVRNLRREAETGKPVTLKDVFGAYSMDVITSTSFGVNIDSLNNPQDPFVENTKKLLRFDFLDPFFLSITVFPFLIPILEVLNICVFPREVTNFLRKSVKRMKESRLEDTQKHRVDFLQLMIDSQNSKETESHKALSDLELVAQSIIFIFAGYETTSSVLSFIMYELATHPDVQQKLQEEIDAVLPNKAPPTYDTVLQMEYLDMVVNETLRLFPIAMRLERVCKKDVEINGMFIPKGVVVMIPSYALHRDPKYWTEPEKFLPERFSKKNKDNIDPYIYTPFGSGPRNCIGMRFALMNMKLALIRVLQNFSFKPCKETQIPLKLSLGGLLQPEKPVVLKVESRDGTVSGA

For assay [17], the target named is Acetylcholinesterase (Homo sapiens) (UniProt P22303). Briefly: Acetylcholinesterase (AChE) small molecule antagonists: colormetric cell-based qHTS assay (AID 1347395; calls by dose curve; also: nearly all actives have a fitted effect of over 30% in size). An outline of the steps:
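Cells (SH-SY5Y, 2,000 per well) are seeded and left overnight at 37 C. Compound is added for 30 min, then DTNB and acetylthiocholine for a further 90 min at 37 C before absorbance-based thiocholine detection.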

Several values for one entry are separate records, joined by “and”; a condition that tells them apart may be missing. Equal entries are not always repeated. Inconclusive results are not listed. More than one record can exist for a structure, and the calls need not agree. Activity calls are given as the source filed them. Unless noted, calls follow the shape of the dose curve; as a rule, active = well fitted curve in the direction sought with a large enough effect in the repeat runs; inconclusive = weak or mixed curves; inactive = no such curve, though single readings can be large; an effect the other way counts as inactive or inconclusive.
% is scaled to controls: 0 for no effect and ±100 for the full control effect.

Cytochrome P450 1A2 (Homo sapiens), sequence (P05177 whole entry, looked up): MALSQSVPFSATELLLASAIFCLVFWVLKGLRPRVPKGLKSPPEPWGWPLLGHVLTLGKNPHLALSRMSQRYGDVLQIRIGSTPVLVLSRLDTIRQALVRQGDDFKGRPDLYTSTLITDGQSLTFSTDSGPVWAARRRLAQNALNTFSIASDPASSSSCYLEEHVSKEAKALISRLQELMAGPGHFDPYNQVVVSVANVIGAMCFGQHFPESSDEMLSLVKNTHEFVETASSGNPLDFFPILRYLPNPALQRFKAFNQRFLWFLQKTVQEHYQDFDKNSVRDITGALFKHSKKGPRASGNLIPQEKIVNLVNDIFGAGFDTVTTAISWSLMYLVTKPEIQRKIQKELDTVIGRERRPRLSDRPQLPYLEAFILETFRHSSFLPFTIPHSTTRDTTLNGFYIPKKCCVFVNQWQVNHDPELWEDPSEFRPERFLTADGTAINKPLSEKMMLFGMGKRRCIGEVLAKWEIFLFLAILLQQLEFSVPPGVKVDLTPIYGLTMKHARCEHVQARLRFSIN
Nuclear receptor subfamily 1 group I member 2 (Homo sapiens), sequence (O75469 whole entry, looked up): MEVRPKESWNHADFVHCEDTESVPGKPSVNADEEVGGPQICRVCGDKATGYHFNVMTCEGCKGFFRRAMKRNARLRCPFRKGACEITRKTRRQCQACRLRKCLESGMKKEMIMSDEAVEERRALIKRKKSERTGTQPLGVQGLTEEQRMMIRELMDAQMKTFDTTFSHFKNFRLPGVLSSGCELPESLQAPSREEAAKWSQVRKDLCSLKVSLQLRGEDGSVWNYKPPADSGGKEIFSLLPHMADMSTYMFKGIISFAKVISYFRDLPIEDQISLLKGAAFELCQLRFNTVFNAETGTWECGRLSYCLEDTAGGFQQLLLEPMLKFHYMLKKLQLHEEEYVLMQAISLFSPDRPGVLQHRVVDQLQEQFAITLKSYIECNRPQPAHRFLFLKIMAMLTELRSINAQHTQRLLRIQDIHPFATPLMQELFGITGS
Cytochrome P450 2C19 (Homo sapiens), sequence (P33261 whole entry, looked up): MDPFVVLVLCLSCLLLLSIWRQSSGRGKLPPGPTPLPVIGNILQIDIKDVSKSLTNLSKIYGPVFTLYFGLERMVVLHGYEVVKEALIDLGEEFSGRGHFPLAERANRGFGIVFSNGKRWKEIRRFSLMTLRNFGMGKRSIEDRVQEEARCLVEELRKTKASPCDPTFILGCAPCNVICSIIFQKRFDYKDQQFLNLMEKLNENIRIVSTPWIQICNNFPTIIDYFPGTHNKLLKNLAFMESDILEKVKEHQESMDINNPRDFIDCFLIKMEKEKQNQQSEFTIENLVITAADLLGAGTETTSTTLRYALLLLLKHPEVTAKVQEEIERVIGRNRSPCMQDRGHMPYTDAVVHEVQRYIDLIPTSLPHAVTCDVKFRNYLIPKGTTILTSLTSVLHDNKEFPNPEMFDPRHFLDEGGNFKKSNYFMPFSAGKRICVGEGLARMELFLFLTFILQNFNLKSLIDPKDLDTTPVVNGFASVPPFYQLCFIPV
Voltage-gated inwardly rectifying potassium channel KCNH2 (Homo sapiens), sequence (Q12809 whole entry, looked up): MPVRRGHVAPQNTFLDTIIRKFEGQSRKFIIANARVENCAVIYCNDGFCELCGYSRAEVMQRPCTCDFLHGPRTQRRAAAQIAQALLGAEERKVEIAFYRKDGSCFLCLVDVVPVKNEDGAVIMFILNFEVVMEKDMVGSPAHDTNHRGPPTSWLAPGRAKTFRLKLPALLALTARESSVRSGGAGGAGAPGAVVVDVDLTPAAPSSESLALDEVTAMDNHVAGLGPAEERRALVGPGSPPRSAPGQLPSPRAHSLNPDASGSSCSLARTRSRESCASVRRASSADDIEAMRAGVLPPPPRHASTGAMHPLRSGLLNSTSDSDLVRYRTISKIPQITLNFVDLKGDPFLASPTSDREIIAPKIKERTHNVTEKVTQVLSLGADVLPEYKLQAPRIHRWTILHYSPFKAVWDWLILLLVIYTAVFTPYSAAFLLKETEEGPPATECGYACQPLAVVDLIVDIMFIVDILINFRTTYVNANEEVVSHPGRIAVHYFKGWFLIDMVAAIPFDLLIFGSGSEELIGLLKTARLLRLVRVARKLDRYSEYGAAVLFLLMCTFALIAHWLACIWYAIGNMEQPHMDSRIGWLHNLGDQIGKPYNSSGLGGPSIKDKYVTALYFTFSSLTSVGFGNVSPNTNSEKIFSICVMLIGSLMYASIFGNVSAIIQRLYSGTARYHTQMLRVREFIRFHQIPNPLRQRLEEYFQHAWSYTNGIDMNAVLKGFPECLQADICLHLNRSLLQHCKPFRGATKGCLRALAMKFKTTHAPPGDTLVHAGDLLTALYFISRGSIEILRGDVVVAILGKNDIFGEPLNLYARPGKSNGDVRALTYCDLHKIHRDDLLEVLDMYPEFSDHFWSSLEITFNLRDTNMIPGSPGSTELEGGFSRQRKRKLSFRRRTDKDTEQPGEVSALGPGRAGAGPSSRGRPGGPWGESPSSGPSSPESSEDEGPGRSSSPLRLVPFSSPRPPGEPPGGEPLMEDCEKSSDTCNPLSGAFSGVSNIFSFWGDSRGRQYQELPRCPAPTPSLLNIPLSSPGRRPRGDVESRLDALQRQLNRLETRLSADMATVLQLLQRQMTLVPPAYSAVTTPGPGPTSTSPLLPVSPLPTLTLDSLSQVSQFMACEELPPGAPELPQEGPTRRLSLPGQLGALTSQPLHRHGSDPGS
Acetylcholinesterase (Homo sapiens), sequence (P22303 whole entry, looked up): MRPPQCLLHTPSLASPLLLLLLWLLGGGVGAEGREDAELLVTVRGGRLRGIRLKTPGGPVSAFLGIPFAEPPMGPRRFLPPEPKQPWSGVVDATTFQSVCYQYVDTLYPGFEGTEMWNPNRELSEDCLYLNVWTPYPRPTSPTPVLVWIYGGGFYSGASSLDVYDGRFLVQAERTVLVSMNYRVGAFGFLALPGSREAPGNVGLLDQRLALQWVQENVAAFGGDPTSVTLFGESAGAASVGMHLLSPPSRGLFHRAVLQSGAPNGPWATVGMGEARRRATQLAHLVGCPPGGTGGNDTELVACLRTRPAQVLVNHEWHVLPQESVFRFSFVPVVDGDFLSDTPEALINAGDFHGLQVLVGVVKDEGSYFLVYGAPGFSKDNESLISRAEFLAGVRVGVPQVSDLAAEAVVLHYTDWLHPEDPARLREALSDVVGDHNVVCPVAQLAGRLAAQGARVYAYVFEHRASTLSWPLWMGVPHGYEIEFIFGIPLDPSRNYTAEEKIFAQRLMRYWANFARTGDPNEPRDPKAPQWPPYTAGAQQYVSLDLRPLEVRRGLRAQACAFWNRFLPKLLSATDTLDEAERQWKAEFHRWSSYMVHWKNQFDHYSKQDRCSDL
Cytochrome P450 2D6 (Homo sapiens), sequence (P10635 whole entry, looked up): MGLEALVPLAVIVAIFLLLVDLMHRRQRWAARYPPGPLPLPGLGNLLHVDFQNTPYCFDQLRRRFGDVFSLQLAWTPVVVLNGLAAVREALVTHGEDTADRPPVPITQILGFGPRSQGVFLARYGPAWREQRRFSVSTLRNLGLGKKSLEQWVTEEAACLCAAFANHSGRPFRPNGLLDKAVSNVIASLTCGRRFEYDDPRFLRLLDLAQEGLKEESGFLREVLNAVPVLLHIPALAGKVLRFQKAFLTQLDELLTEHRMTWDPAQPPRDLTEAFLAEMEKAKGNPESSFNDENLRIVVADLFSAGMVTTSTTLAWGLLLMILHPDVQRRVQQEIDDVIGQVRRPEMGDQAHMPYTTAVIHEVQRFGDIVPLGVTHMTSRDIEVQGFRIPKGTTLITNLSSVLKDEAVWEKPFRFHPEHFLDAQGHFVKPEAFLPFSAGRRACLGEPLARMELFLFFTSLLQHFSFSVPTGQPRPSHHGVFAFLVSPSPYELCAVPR

In the case of `[Cl-].[Cl-].[Hg+2]`, the Potency in [1] was 7.08 µM (active) and 6.11 µM (active); in [3] it was 483 nM (active) and 2.43 µM (active); in assay [5] it was 27.2 µM (active) and 54.5 µM (active); in [7] it was 38.7 µM (active) and 6.92 µM (active). The Potency entry in assay [2] and in [4] was “inactive” in each case. Moreover, the max activation in [6] is -4.43% (inactive).
Turning to `C[C@]12CC[C@H]3[C@@H](CCC4=CC(=O)CC[C@@H]43)[C@@H]1CC[C@@H]2OC(=O)CCc1ccccc1`, the Potency entry in assay [1], in assay [2], in assay [3], in assay [4], in [5] and in [8] was “inactive” in each case. Besides, the Potency result in assay [9], in [10], in assay [11], in [12], in assay [13] and in assay [15] was “inactive” in each case. Moreover, the Potency entry in assay [16] is “inactive”. In assay [14], the Potency is 30.9 µM (active).
In the case of `FC(Cl)(Cl)C(F)(Cl)Cl`, the Potency entry in assay [1], in [2], in assay [3], in [4], in assay [5] and in assay [8] was “inactive” each time. The Potency result in [17], in assay [9], in [10], in assay [11], in assay [13] and in assay [14] was “inactive” in each case. The Potency entry in [7] and in assay [16] was “inactive” throughout.
`CCC[N+](CCC)(CCC)CCC`: the Potency result in assay [1], in assay [2], in assay [3], in assay [4], in [5] and in assay [8] was “inactive” in each case. Also, the Potency result in [9], in [10], in assay [11], in assay [14] and in assay [16] was “inactive” in each case.
For the compound `NNCCO`, the Potency entry in assay [1], in assay [2], in [3], in [4], in [5] and in assay [8] was “inactive” throughout. For the same compound, the Potency result in assay [9], in assay [10], in [11], in assay [12], in [13] and in assay [14] was “inactive” throughout. The Potency result in assay [15], in [7] and in assay [16] was “inactive” throughout.
Consider `CCC(C)(C)O`, for which the Potency result in [1], in [2], in assay [3], in [4], in [5] and in assay [8] was “inactive” each time. The Potency result in assay [17], in assay [9], in assay [10], in [11], in assay [13] and in assay [14] was “inactive” throughout. In addition, the Potency result in [7] and in [16] was “inactive” each time.
Consider `CCOP(=S)(OCC)Oc1ccc(S(C)=O)cc1` (centres undefined), for which the Potency result in [1], in assay [2], in [3], in assay [4], in assay [5] and in assay [9] was “inactive” throughout. The Potency entry in [11] and in assay [7] was “inactive” throughout. For the same compound, the Potency in assay [8] is 38.6 µM (active); in assay [13] it was 113 nM (active); in assay [14], 0.252 µM (active); in assay [15], 3.99 µM (active).
For `C=CCSSCC=C`, the Potency result in assay [1], in assay [2], in assay [3], in [4], in assay [5] and in [8] was “inactive” throughout. For the same compound, the Potency result in [9], in [10], in assay [11], in [12], in assay [7] and in [16] was “inactive” throughout. Moreover, the Potency is 7960 nM (active) in assay [13] and 31.7 µM (active) in assay [15].
On to `COP(=O)(OC)OC(Br)C(Cl)(Cl)Br` (centres undefined), for which the Potency entry in assay [1], in [2], in [4], in assay [5], in assay [10] and in assay [7] was “inactive” in each case. The Potency in [3] was 61.2 µM (active); in assay [8] it was 61.2 µM (active); in assay [12], 40 µM (active) and 39.9 µM (active); in [13], 7.98 µM (active) and 17.8 µM (active); in [14], 25.2 µM (active) and 22.4 µM (active); in assay [15], 35.6 µM (active). Further, the Potency in [16] is 79.8 µM (active) and inactive.
